According to PubChem BioAssay AID1159580 (chemical genetic matrix, 2015):
“And” between values parts separate entries of the source, which are not always exact repeats. Equal entries are not always repeated. Out of some 5,500 compounds screened, about 2,000 (36%) were called active. Inconclusive results (about 18%) are left out. No stated cut-off is given here; in the data, active means normalized growth mostly below about 0.91 (no sharp cut-off); inconclusive means no clear call, values can overlap the other calls; inactive means mostly above about 0.92. The list shows a part of the results.

Test: chemical genetic growth profiling, strain panel (AID 1159580);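 further: tested at 20 µM; growth read once vehicle control cultures reached saturation at 30 °C; 1 = growth at the plate median or of vehicle wells; lower values mean less growth of the strain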
Conditions: S. cerevisiae deletion strains, growth OD

Measured: normalized growth

COC(=O)[C@H]1[C@H]2C[C@@H]3c4[nH]c5cc(OC)ccc5c4CCN3C[C@H]2C[C@@H](OC(=O)c2cc(OC)c(OC)c(OC)c2)[C@@H]1OC
inactive: locus YAL013W, strain DEP1, active compounds read low 0.994 | locus YAL021C, strain ccr4, active compounds read low 0.965 | locus YAL026C, strain drs2, active compounds read low 0.974 | locus YAL030W, strain snc1, active compounds read low 0.981 | locus YBL061C, strain skt5, active compounds read low 1 | locus YBR009C, strain hhf1, active compounds read low 1.01 | locus YBR021W, strain FUR4, active compounds read low 0.981 | locus YBR023C, strain chs3, active compounds read low 0.979 | locus YBR171W, strain sec66, active compounds read low 1 | locus YBR229C, strain ROT2, active compounds read low 0.991 | locus YBR231C, strain swc5, active compounds read low 0.987 | locus YBR279W, strain paf1, active compounds read low 0.965 | locus YCL011C, strain gbp2, active compounds read low 0.97 | locus YCL016C, strain dcc1, active compounds read low 0.94 | locus YCL029C, strain bik1, active compounds read low 1.03 | locus YCL069W, strain vba3, active compounds read low 1.01 | locus YCR088W, strain abp1, active compounds read low 0.999 | locus YDL005C, strain med2, active compounds read low 0.98 | locus YDL035C, strain GPR1, active compounds read low 0.979 | locus YDL040C, strain nat1, active compounds read low 0.992 | locus YDL074C, strain BRE1, active compounds read low 0.952 | locus YDL101C, strain DUN1, active compounds read low 1.01 | locus YDL134C, strain PPH21, active compounds read low 1 | locus YDL185W, strain tfp1, active compounds read low 1.02 | locus YDL192W, strain arf1, active compounds read low 1.03 | locus YDR001C, strain nth1, active compounds read low 0.984 | locus YDR069C, strain doa4, active compounds read low 0.963 | locus YDR101C, strain arx1, active compounds read low 1 | locus YDR137W, strain rgp1, active compounds read low 1.04 | locus YDR150W, strain NUM1, active compounds read low 1 | locus YDR159W, strain sac3, active compounds read low 0.968 | locus YDR162C, strain NBP2, active compounds read low 0.991 | locus YDR195W, strain ref2 0.972 | locus YDR297W, strain sur2, active compounds read low 0.984 | locus YDR318W, strain mcm21, active compounds read low 1.01 | locus YDR334W, strain swr1, active compounds read low 0.972 | locus YDR335W, strain msn5, active compounds read low 0.993 | locus YDR388W, active compounds read low 1.01 | locus YDR392W, strain spt3, active compounds read low 0.784 | locus YDR502C, strain sam2, active compounds read low 0.996 | locus YEL003W, strain gim4, active compounds read low 0.977 | locus YEL037C, strain rad23, active compounds read low 1 | locus YEL061C, strain CIN8 (second series), active compounds read low 0.987 | locus YEL061C, strain CIN8, active compounds read low 0.999 | locus YER015W, strain faa2, active compounds read low 0.97 | locus YER016W, strain bim1, active compounds read low 1 | locus YER110C, active compounds read low 1.02 | locus YER111C, strain swi4, active compounds read low 0.996 | locus YER155C, strain BEM2 (second series), active compounds read low 0.931 | locus YER155C, strain BEM2, active compounds read low 1.02 | locus YER167W, strain BCK2, active compounds read low 0.987 | locus YFR010W, strain ubp6, active compounds read low 1.01 | locus YGL078C, strain dbp3, active compounds read low 1 | locus YGL086W, strain mad1, active compounds read low 0.998 | locus YGL167C, strain pmr1, active compounds read low 0.991 | locus YGL173C, strain kem1, active compounds read low 0.983 | locus YGL227W, strain vid30, active compounds read low 0.979 | locus YGL240W, strain doc1, active compounds read low 0.957 | locus YGL248W, strain PDE1, active compounds read low 1 | locus YGL253W, strain hxk2, active compounds read low 1.01 | locus YGR078C, strain PAC10, active compounds read low 0.975 | locus YGR135W, strain pre9, active compounds read low 1.03 | locus YGR229C, strain SMI1, active compounds read low 0.964 | locus YGR252W, strain gcn5, active compounds read low 0.929 | locus YHR013C, strain ard1, active compounds read low 0.92 | locus YHR027C, strain rpn1, active compounds read low 0.953 | locus YHR030C, strain SLT2, active compounds read low 1 and 0.982 | locus YHR079C, strain IRE1 (second series), active compounds read low 1.01 | locus YHR079C, strain IRE1, active compounds read low 0.978 | locus YHR094C, strain hxt1, active compounds read low 1.02 | locus YHR129C, strain ARP1, active compounds read low 1.01 | locus YHR142W, strain chs7, active compounds read low 0.986 | locus YHR200W, strain rpn10, active compounds read low 0.998 | locus YIL066C, strain RNR3, active compounds read low 0.986 | locus YIL073C, strain SPO22, active compounds read low 1.06 | locus YIL125W, strain kgd1, active compounds read low 1 | locus YIR030C, strain dcg1, active compounds read low 1.01 | locus YJL092W, strain hpr5, active compounds read low 0.976 | locus YJL095W, strain BCK1 (second series), active compounds read low 0.965 | locus YJL095W, strain BCK1, active compounds read low 0.996 and 0.977 | locus YJL115W, strain asf1, active compounds read low 0.966 | locus YJL129C, strain trk1, active compounds read low 0.971 | locus YJL134W, strain LCB3, active compounds read low 0.999 | locus YJL154C, strain vps35, active compounds read low 0.986 | locus YJL164C, strain tpk1, active compounds read low 0.988 | locus YJL166W, strain qcr8, active compounds read low 0.981 | locus YJL168C, strain set2, active compounds read low 1.01 | locus YJL187C, strain SWE1 (second series), active compounds read low 0.999 | locus YJR043C, strain POL32, active compounds read low 0.967 | locus YJR066W, strain TOR1, active compounds read low 0.949 | locus YJR075W, strain HOC1, active compounds read low 0.983
